Data as given in PubChem BioAssay.

test system: Human papillomavirus type 1a protein E7 (residues 44-93); test: HPV1a E7 fragment binders on microarrays, primary screen, biochemical, small-molecule microarray, residues 44-93, 635 nm fluorescence (AID 1108); conditions: small-molecule microarray binding, fluorescence 635 nm; higher = more signal;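 also: E7 fragment applied at 1 µg/mL in TBST for 1 h at 4 C; score combines spot fluorescence with its signal to noise ratio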

Structure (SMILES) | composite z-score
COc1c(C)cc(-c2cc3c(c(-c4ccc(Oc5ccccc5)cc4)n2)[Si](C(C)C)(C(C)C)OC3)cc1C | -0.0076
CCOC(=O)C[C@H]1[C@H](OC(=O)c2ccc(-c3ccccc3)cc2)[C@@H](NC(=O)c2ccc3ccccc3c2)c2cc(OCCCO)ccc2N1C(=O)Cc1ccc(OC)cc1 | 0.758
CC(C)C(=C=CC[C@@H](O)c1ccccc1OCCO)C[C@@H](O)c1ccccn1 | 0.752
CN(C)C(=O)[C@@]1(CCC(=O)OC(C)(C)C)N=C(c2ccc(OCCCO)cc2)O[C@H]1c1ccccc1 | 1.49
C=CCN1C(=O)[C@]2(O[C@H](CCO)[C@@H]([Si](C)(C)c3ccc(OC)cc3)[C@@H]2C)c2cc(NC(=O)[C@H](C)O)ccc21 | 0.942
Cc1ccc(S[C@]2(C(=O)NCCN3CCOCC3)CC(=O)N(Cc3cc(C(F)(F)F)cc(C(F)(F)F)c3)[C@@H]2c2ccc(CO)cc2I)cc1 | 0.105
CCOC(=O)C[C@H]1[C@H](OC(=O)c2ccc(C(=O)c3ccccc3)cc2)[C@@H](NC(=O)C2CCCCC2)c2cc(OCCCO)ccc2N1C(=O)c1ccccc1 | 1.34
CC(C)(C)N1CC=CC23O[C@@H]4/C=C\CCCOC(=O)C4[C@H]2C(=O)N(CCO)[C@@H]3C1=O (some centres undefined) | -0.365
CC1CC/C=C\[C@H]2OC34C=CCN(Cc5ccccc5)C(=O)[C@H]3N(CCCCCO)C(=O)[C@@H]4C2C(=O)O1 (some centres undefined) | -0.853
